# Screens from PubChem BioAssay.
# Most compounds without a hit are left out; they make up all but 19% or so of the library.
# S-ASM inh = human S-ASM enzyme inhibition; P17405; placental ASM, HMU-PC fluorogenic substrate, 60 min; Potency, µM (highest dose often 57.5 µM), for the others: at the top dose activity change, negative = inhibition, actives largely listed as inhibitors; hit rate 0.006% among 340,000; AID 504937; note: potency is the fitted concentration of half-maximal effect
# Target sequence (P17405 47-631 limits assumed): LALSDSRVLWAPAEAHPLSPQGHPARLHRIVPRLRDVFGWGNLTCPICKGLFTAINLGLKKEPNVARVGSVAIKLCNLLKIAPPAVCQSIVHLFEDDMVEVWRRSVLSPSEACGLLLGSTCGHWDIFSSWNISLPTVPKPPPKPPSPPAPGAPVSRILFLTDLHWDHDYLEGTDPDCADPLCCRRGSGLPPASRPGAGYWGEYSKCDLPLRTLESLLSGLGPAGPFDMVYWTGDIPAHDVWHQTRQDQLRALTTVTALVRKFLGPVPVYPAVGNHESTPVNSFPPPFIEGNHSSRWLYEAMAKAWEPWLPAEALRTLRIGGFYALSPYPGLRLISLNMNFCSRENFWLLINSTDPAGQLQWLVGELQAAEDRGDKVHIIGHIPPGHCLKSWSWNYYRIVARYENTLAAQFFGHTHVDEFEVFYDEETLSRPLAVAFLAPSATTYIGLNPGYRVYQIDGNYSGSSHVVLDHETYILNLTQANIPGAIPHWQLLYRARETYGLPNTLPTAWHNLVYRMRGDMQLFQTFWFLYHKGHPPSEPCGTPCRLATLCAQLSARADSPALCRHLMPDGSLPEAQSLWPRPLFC
#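 Human placenta-derived ASM preincubated with compound 10 min at room temperature, then reacted with 9 uM (final) fluorogenic HMU-PC substrate for 60 min at 37 C. Stop solution raises pH to 10; fluorescence read at Ex 386/Em 447 nm.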
# DT40 TDP1 CPT = DT40-hTDP1 cell growth loss with CPT; hit rate 12% among 420,000; chicken DT40 Tdp1-/-;hTDP1 cells + 20 nM CPT, ATP luminescence, 48 h; Potency, µM (top dose mostly 46.2 µM), without a hit: at the highest dose activity change, negative = growth inhibition, hits mostly inhibitors; AID 686979; note: potency is the fitted concentration of half-maximal effect; % is set by controls: 0 for no effect and ±100 for the full control effect; nearly all actives have a fitted effect of over 55% in size
#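 Chicken DT40 Tdp1-/- cells complemented with human TDP1, 400 cells/well, exposed to compounds plus 20 nM camptothecin for at least 48 h at 37 C; viability read as ATP content by CellTiter-Glo luminescence.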
# IL1B secr inh = inflammasome signaling inhibition, IL-1 beta readout; AID 743279; THP-1 LPS/ATP IL-1B secretion, AlphaLISA, 16 h; active compounds read low; hit rate 4.7% among 360,000; activity change, % at 57.5 µM; in the data active = activity change below about -50%; inconclusive = mostly about -30% to -49%; note: % is set by controls: 0 for no effect and ±100 for the full control effect
#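 THP-1 cells pretreated 1 hr with compounds (up to 57.5 uM final), then stimulated with LPS (250 ng/mL final) plus ATP (1.25 mM final); secreted IL-1B measured by AlphaLISA after 16 hr, decreased signal indicating inhibition.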
# TGFb SMAD3 inh = TGF-b pathway inhibition | HepG2 CAGA-GFP TGF-b/SMAD3 reporter, GFP fluorescence, 18 h; TGF-beta stimulated, 500 pg/mL final | Potency, µM (titrated, usually from 46.1 µM), without a hit: at the top dose activity, negative = inhibition, actives largely listed as inhibitors | hit rate 1.2% among 410,000 | AID 588855; note: potency is the fitted concentration of half-maximal effect; % is set by controls: 0 for no effect and ±100 for the full control effect; nearly all actives have a fitted effect of over 65% in size
#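 Smad-responsive CAGA-GFP expression was quantified in HEPG2 cells exposed to compounds and 500 pg/mL final TGF-beta for 18 h at 37 degrees C; unstimulated wells defined full inhibition.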
# HepG2 tox = HepG2 cytotoxicity, counter-screen for TGF-b inhibitors | HepG2 CAGA-GFP viability, ATP luminescence, 18 h | Potency, µM (series often up to 46.1 µM), for the others: at the highest dose activity change, negative = cytotoxicity, most hits filed as cytotoxic | hit rate 0.76% among 410,000 | AID 588856; note: potency is the fitted concentration of half-maximal effect
#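 HepG2 CAGA-GFP cells (1000/well, DMEM with 1% FBS) received compound, then TGF-beta at 500 pg/mL final, and were incubated 18 hours at 37 degrees C. Viability was read by CellTiter-Glo luminescence. Media-only wells were set as complete cell-killing and DMSO as no toxicity.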
# DT40 TDP1 no CPT = qHTS for Inhibitors of human tyrosyl-DNA phosphodiesterase 1 (TDP1): qHTS in cells in absence of CPT. DT40 Tdp1-/- hTDP1 cells, no CPT, ATP luminescence, 48 h. Potency, µM (titrated, usually from 46.2 µM), for inactives: top-dose activity change, negative = growth inhibition, hits mostly inhibitors. hit rate 15% among 420,000. AID 686978, 2013; note: potency is the fitted concentration of half-maximal effect; % is set by controls: 0 for no effect and ±100 for the full control effect; nearly all actives have a fitted effect of over 55% in size
#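 Cells were dispensed at 400 per well, compounds added by pin tool, plates incubated ≥48 hr at 37 °C, then CellTiter-Glo added for 30 min at room temperature before luminescence reading. Line: DT40 Tdp1-/- complemented with hTDP1; camptothecin omitted.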
# An asterisk follows results filed as active; i = inactive; ? = inconclusive; nt = no result given; [ ] = dose if it differs, or a comment. Unless noted, calls come from the whole dose curve; as a rule, active = well fitted curve in the direction sought with a large enough effect; inconclusive = small, poorly fitted or top-dose-only effect, or another doubt; inactive = no such curve, though single readings can be large; an effect the other way counts as inactive or inconclusive.
SMILES,S-ASM inh,DT40 TDP1 CPT,IL1B secr inh,TGFb SMAD3 inh,HepG2 tox,DT40 TDP1 no CPT
O=C(NCCc1ccccc1)C(c1ccccc1F)N(C(=O)c1csnn1)C1CC1 (stereo not drawn),4%,-27%,-11,0%,1%,?
COc1ccc(NC(=O)Cn2cc(C(=O)c3ccccc3OC)c(=O)c3ccc(C)nc32)cc1OC,nt,-19%,nt,-16%,-11%,?
O=C(C1CCN(S(=O)(=O)c2ccccc2)CC1)N1CCc2ccccc21,-2%,-25%,i,8%,5%,-22%
Cc1ccc(C(=O)NCCn2ccc3ccccc32)cc1[N+](=O)[O-],-4%,13µM*,?,1%,-24%,8.2µM*
NC(=O)c1ccc(=O)n(C2OC(CO)C(O)C2O)c1 (stereo not drawn),10%,?,-8,-5%,-11%,-10%
Cc1ncc2c(c1CNC(=O)c1ccc3c(c1)OCO3)CCN(C(=O)c1scc3c1CCCC3)C2,nt,7%[9.04 µM],nt,nt,nt,-13%
Cc1cc(NC(=O)CCNS(=O)(=O)c2cc(Br)cnc2N)ccc1Br,-14%,-5%,-12,11µM*,-37%,-6%
O=C(NCc1ccccc1)C1CCN(S(=O)(=O)c2ccc(N3CCCC3=O)cc2)CC1,5%,-20%,-21,-10%,-18%,21µM*
COc1ccccc1OCCSc1nc(C)c(Cc2ccccc2)c(=O)[nH]1,-1%,1%,43,-18%,-3%,11%
COc1ccc(CN(C)C(=O)c2cnc(C)cn2)c(OC)c1OC,-2%,-24%,41,6%,-10%,?
Cc1ccc(S(=O)(=O)n2nc(C)c(S(=O)(=O)N3CCCCCC3)c2C)cc1C,nt,2%,nt,20%,0%,-14%
CCCCCn1c(=N)n(CC(O)COc2cccc(C)c2)c2ccccc21 (stereo not drawn),nt,2.9µM*,nt,?,-107%,2.1µM*
CC(=O)Nc1ccc(Nc2nc(-c3sc(C)nc3C)cs2)cc1,-1%,16µM*,-50*,-23%,-18%,?
Nc1nnc(SCC(=O)OCC(=O)c2ccccc2Br)s1,-1%,26µM*,-28,9%,-75%,?
COc1ccc(-c2noc(CCC(=O)Nc3cccnc3)n2)cc1,4%,?,-2,20%,-2%,?
O=S(=O)(c1cc(C(F)(F)F)ccc1Cl)N1CCCCCC1,0%,-9%,-4,2%,-11%,-17%
CC(=O)NC(C)(c1ccccc1)c1nc(-c2cnc3ccccc3c2)cs1 (stereo not drawn),nt,?,-6,-1%,-8%,15µM*
COc1ccc(CCN(C)C(=O)COc2ccc(N(C)S(=O)(=O)c3ccc(C)cc3)cc2)cc1OC,nt,?,-9,19%,0%,?
CCOc1ccc2nc(NC(=O)c3ccccc3)sc2c1,nt,13µM*,nt,-4%,-46%,23µM*
CCCCCOc1ccc(C(=O)CCC(=O)NC(C)c2ccc(S(N)(=O)=O)cc2)cc1 (stereo not drawn),-5%,?,19,-3%,0%,?
O=C(CCc1nnc(CCCCc2ccccc2)o1)N1CCCC(O)C1 (stereo not drawn),0%,-3%,0,6%,-13%,16%
COc1ccc(Cl)cc1-n1cc(-c2ccccc2)nc1SCC(=O)Nc1ccc(C)cc1,nt,?,nt,-29%,-18%,18µM*
CC(=O)Nc1cccc(-c2csc(C(C)(O)c3cccc(F)c3)n2)c1 (stereo not drawn),nt,23µM*,59,-2%,-8%,?
CCC1CN(C(=O)N2CCC(C(=O)NCCN(CC)CC)CC2)c2cc(C)ccc2O1 (stereo not drawn),nt,-13%,nt,-5%,4%,-20%
COC(=O)[C@]12CCCCC=C1N(Cc1ccccc1)C(=O)[C@H](CC(=O)NCC1CCCCC1)C2,nt,16µM*,-8,nt,nt,?
SMILES,S-ASM inh,DT40 TDP1 CPT,IL1B secr inh,TGFb SMAD3 inh,HepG2 tox,DT40 TDP1 no CPT
CCc1ccc(-c2nc(CS(=O)CC(=O)NC3CCCCCC3)c(C)o2)cc1 (stereo not drawn),-7%,-21%,7,?,0%,-18%
CNC(=O)CSc1nnc(-c2ccccn2)n1Cc1ccco1,4%,-4%,4,-16%,-9%,18%
COc1ccccc1N1CCN(C(=O)c2cc3c(=O)n(C)c4ccccc4c3n2C)CC1,-2%,23µM*,5,4%,-23%,23µM*
COC(=O)C1=C(C)NC(=S)NC1c1ccc(-c2ccccc2C(=O)OC)o1 (stereo not drawn),1%,?,-10,-31%,9%,18µM*
CC(C)(C)c1ccc(-c2n[nH]c(=S)n2CC2CCCO2)cc1 (stereo not drawn),4%,?,19,5%,6%,16µM*
CCNC(=S)NNC(=O)c1cc(-c2cc(C)ccc2C)nc2ccccc12,-1%,15µM*,5,-11%,-33%,15µM*
O=C(NNC(=O)c1ccccc1Br)c1cnccn1,-1%,18µM*,16,?,-29%,?
O=C(C[C@@H]1C[C@H]2c3cc(NC(=O)NC4CCCCC4)ccc3O[C@H]2[C@H](CO)O1)NC1CCCCC1,nt,?,?,-6%,-16%,15µM*
C=C(C)C(=O)Nc1cccc(C2=NOC3(C2)C[C@@H](C(N)=O)N(C(=O)CCCCC)C3)c1 (stereo partly drawn),-20%,-1%,-7,-7%,8%,-7%
Cc1ccc(Nc2nnc(-c3ccc(C)c(S(=O)(=O)N4CCOCC4)c3)c3ccccc23)cc1,nt,16µM*,nt,-9%,-10%,10µM*
O=C(CN1C=NS(=O)(=O)c2ccccc21)Nc1ccc(Br)cc1,nt,2%,nt,8%,-11%,?
Cc1ccc(C)c(Cn2c(=O)n(CCCCCC(=O)NCc3ccc4c(c3)OCO4)c(=O)c3sccc32)c1,nt,?,nt,0%,2%,?
CCCCn1nnnc1C1(C)CCC(=O)N1c1ccc(N2CCOCC2)cc1 (stereo not drawn),nt,-26%,-1,nt,nt,-28%
O=C(c1cc2sccc2n1Cc1ccc(F)cc1)N1CCN(c2nc3ccccc3s2)CC1,-11%,13µM*,0,-6%,-32%,21µM*
